IL1B secr inh: inflammasome signaling inhibition, IL-1 beta readout; THP-1 LPS/ATP IL-1B secretion, AlphaLISA, 16 h; stronger effect = lower value; activity change, % at 57.5 µM; 360,000 compounds, 4.7% hits; in the data active means activity change below about -50%; inconclusive means mostly about -30% to -49%; further: on the % scale 0 is the no-effect control and ±100 the full control effect
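THP-1 cells pretreated 1 hr with compounds (up to 57.5 uM final), then stimulated with LPS (250 ng/mL final) plus ATP (1.25 mM final); secreted IL-1B measured by AlphaLISA after 16 hr, decreased signal indicating inhibition.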
HepG2 viability: counter-screen for TGF-b inhibitors: cytotoxicity in HepG2 cells; Potency, µM (series often up to 46.1 µM), for inactives: at the top dose activity change, negative = cytotoxicity, actives largely listed as cytotoxic; HepG2 CAGA-GFP viability, ATP luminescence, 18 h; 410,000 compounds, 0.76% hits; AID 588856; further: potency means the concentration at half of the fitted maximal effect
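CellTiter-Glo luminescence gave cytotoxicity after 18 hours at 37 degrees C. The cells were HepG2 CAGA-GFP in 1% FBS DMEM, stimulated with 500 pg/mL TGF-beta after compound addition. %Activity was normalised to no-cell wells (complete cell-killing) and DMSO (no toxicity), and curves were fitted and classified.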
TDP1 inh: blocks human tyrosyl-DNA phosphodiesterase 1. Q9NUW8. recombinant TDP1, AlphaScreen DNA substrate cleavage. Potency, µM (titrated, usually from 130 µM), for the others: at the top dose activity change, negative = inhibition, actives largely listed as inhibitors. 350,000 compounds, 0.28% hits. AID 485290; further: potency means the concentration at half of the fitted maximal effect; on the % scale 0 is the no-effect control and ±100 the full control effect; nearly all actives have a fitted effect of over 40% in size
Target sequence (Q9NUW8 whole entry, looked up): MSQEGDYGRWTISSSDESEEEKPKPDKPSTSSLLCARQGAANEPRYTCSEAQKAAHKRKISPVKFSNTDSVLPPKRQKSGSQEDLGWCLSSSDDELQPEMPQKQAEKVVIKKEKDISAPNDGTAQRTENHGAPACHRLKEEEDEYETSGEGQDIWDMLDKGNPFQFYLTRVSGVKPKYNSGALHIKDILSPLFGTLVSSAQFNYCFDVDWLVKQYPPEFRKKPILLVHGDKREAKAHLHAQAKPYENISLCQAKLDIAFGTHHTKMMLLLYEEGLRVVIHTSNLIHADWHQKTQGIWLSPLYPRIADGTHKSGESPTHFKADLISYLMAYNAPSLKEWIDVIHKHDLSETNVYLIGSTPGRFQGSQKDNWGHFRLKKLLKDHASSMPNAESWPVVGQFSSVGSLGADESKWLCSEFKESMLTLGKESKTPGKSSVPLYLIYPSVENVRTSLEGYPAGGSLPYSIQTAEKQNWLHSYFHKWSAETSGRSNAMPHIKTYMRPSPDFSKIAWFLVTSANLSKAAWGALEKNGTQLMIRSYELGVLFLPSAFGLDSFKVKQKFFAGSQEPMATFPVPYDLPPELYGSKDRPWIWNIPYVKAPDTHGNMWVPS
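Recombinant E. coli-expressed Tdp1 (1 nM) preincubated with compound 15 min at RT, then 5'-biotin/3'-phosphotyrosine-FITC DNA substrate (15 nM) added for 5 min. AlphaScreen beads (10 ug/ml) added, 10 min RT; tyrosine-FITC cleavage read as signal loss.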
TGFb inhibitor: TGF-b pathway inhibition | HepG2 CAGA-GFP TGF-b/SMAD3 reporter, GFP fluorescence, 18 h; TGF-beta stimulated, 500 pg/mL final | Potency, µM (titrated, usually from 46.1 µM), for inactives: at the highest dose activity, negative = inhibition, usual class: inhibitors | 410,000 compounds, 1.2% hits; further: potency means the concentration at half of the fitted maximal effect; on the % scale 0 is the no-effect control and ±100 the full control effect; nearly all actives have a fitted effect of over 65% in size
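GFP signal (ex488/em500-530) from TGF-beta-stimulated HEPG2 CAGA-GFP cells, 500 pg/mL final, 18 h at 37 degrees C in DMEM plus 1% FBS, normalized to unstimulated and DMSO-stimulated controls.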
TDP1 cell noCPT: qHTS for Inhibitors of human tyrosyl-DNA phosphodiesterase 1 (TDP1): qHTS in cells in absence of CPT. AID 686978, 2013. DT40 Tdp1-/- hTDP1 cells, no CPT, ATP luminescence, 48 h. Potency, µM (doses to about 46.2 µM), for the others: at the highest dose activity change, negative = growth inhibition, most hits filed as inhibitors. 420,000 compounds, 15% hits; further: potency means the concentration at half of the fitted maximal effect; on the % scale 0 is the no-effect control and ±100 the full control effect; nearly all actives have a fitted effect of over 55% in size
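No-CPT arm: Tdp1-/-;hTDP1 DT40 cells (400/well) plus compounds, incubated ≥48 hr at 37 °C. Readout CellTiter-Glo luminescence.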
TDP1 cell CPT: growth inhibition of DT40 Tdp1-/-;hTDP1 cells with camptothecin (screen for TDP1 inhibitors); chicken DT40 Tdp1-/-;hTDP1 cells + 20 nM CPT, ATP luminescence, 48 h; Potency, µM (series often up to 46.2 µM), inactives show top-dose activity change, negative = growth inhibition, actives largely listed as inhibitors; 420,000 compounds, 12% hits; AID 686979; further: potency means the concentration at half of the fitted maximal effect; on the % scale 0 is the no-effect control and ±100 the full control effect; nearly all actives have a fitted effect of over 55% in size
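Cell growth measured by CellTiter-Glo luminescence after a minimum 48 h, 37 C compound exposure with 20 nM CPT in Tdp1-knockout DT40 cells stably expressing hTDP1, seeded 400/well; qHTS titration format.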
An asterisk follows results filed as active; u = inconclusive; x = no result given; [ ] = dose if it differs, or a comment. Compounds with a hit are over-represented: about 18% of the library has one in this group of screens. Unless noted, the call rests on the fitted dose curve; in most records, active means well fitted curve in the direction sought with a large enough effect; inconclusive means small, poorly fitted or top-dose-only effect, or another doubt; inactive means no such curve, though single readings can be large; an effect the other way counts as inactive or inconclusive.

SMILES | IL1B secr inh | HepG2 viability | TDP1 inh | TGFb inhibitor | TDP1 cell noCPT | TDP1 cell CPT
Cc1c(C(=O)N2CCCC2)sc2ncnc(NCCc3ccccn3)c12 | x | x | x | x | -17% | -2%
COC(=O)[C@@]1(Cc2ccc(OC)cc2)[C@H]2c3cc(C(=O)N(C)C)n(Cc4ccc(S(C)(=O)=O)cc4)c3C[C@H]2CN1C(=O)c1ccccc1 | x | x | 13% | x | x | x
CC(=O)c1c(O)cc(O)c(C(C)=O)c1O | 39 | -50% | x | u | u | 21µM*
CC(C)(C)n1ncc2c(=O)n(Cc3ccc([S+](=O)([O-])N4CCOCC4)cc3)cnc21 | x | -15% | x | 0% | x | x
CCn1c2ccccc2c2cc(NC(=O)c3cc(OC)cc(OC)c3)ccc21 | 19 | 12% | 2% | u | 0.73µM* | 1µM*
Cc1cccc(C)c1NC(=O)NN=C1CCCCC1 | -1 | 6% | -1% | 7% | 10% | -3%
CCOC(=O)[C@]12CCCC=C1N(Cc1ccc(Cl)cc1Cl)C(=O)[C@H](CC(=O)N1CCOCC1)C2 | 8 | x | x | x | 15µM* | u
Cn1cccc1Cc1nnc(SCC(=O)Nc2nccs2)n1CCc1ccccc1 | u | -18% | 0% | -3% | u | 21µM*
COCc1cc(C)nc(SCC(=O)Nc2ccc3[nH]c(=O)[nH]c3c2)c1C#N | 4 | -14% | 1% | 2% | -15% | 18%
COc1ccccc1Cc1nc2ccccc2nc1SCC(=O)Nc1c(C)cccc1C | x | -3% | 5% | -2% | 2% | -3%
Clc1ccccc1-c1nnc2sc(-c3ccc4c(c3)OCO4)nn12 | -13 | -22% | 6% | -13% | u | 16µM*
CCN(CC(=O)Nc1ccc(OC)cc1)C(=O)c1ccc(NS(=O)(=O)c2ccc(C(C)=O)cc2)cc1 | -10 | 7% | 4% | -3% | -25% | u
CCCC1NC(=O)c2cc3ccccc3cc2-n2c1nc1ccc(C)cc1c2=O (centres undefined) | 2 | -2% | x | 1% | 18µM* | u
CCOC(=O)N1CCN(C(=O)C[C@@H]2C[C@@]3(C(=O)OCC)CCC=C3N(Cc3ccccc3)C2=O)CC1 | -3 | x | x | x | -5% | -18%
CCOC(=O)c1cnc(SCc2nc(N)nc(Nc3ccc(C)cc3)n2)nc1N | -52* | 2% | 9% | 1% | u | 21µM*
CCOc1ccc(/C=C(\C(=O)O)c2ccc(S(=O)(=O)N3CCOCC3)s2)cc1OC | 24 | 13% | -3% | 4% | 0% | -2%
CCOc1ccccc1N(C)C(=O)c1cc2c(=O)n(CC)c3ccccc3c2s1 | -68* | 11µM* | x | u | 21µM* | 21µM*
COc1cccc(OCC(=O)N2CCC3(CC2)CC(=O)c2ccccc2O3)c1 | -12 | 0% | -2% | 0% | u | u
CCc1nc2c(OCCOc3ccc(F)cc3)cccn2c1N(C)C(=O)c1ccco1 | u | -4% | x | u | 16µM* | 21µM*
Nc1nnc(CC(=O)N/N=C/c2ccccc2OCc2ccccc2F)s1 | x | -22% | 5% | -14% | u | u
C=CCSc1nnc(CNC(=O)c2ccc(Cl)cc2)n1CC | -69* | -26% | 3% | -11% | 4% | 10%
COc1ccccc1-c1ccc2c(c1)C(C)(Cc1ccccc1C#N)C(=O)N2 (centres undefined) | -28 | 1% | x | u | u | 21µM*
CCCSCCCNC(=O)C1CCN(C(=O)c2cc3sccc3n2C)CC1 | x | -26% | 5% | u | 21µM* | 21µM*
Cc1ccc2c(CN(Cc3ccccc3)Cc3ccccc3)cc(=O)oc2c1 | 37 | -32% | x | u | u | u
CCc1nc2c(OCCC3CCCCC3)cccn2c1N(C)C(=O)COc1ccccc1 | 9 | -17% | x | 0% | u | 16µM*

Screening results (PubChem)
